{"source": "PubChem BioAssay (NCATS)", "note": "“And” between values parts separate entries of the source, which are not always exact repeats. Equal entries are not always repeated. Records with an inconclusive call do not appear. Values without a mark were called inactive. The source made the active and inactive calls. Potency is read from the fitted curve at half-maximal effect."}
{"assay": "qHTS assay for small molecule agonists of the antioxidant response element (ARE) signaling pathway (AID 651741; active = well fitted activation curve with a large enough effect in the signal ratio; the % refers to the signal ratio; as to activation: % of control where 0% means no effect)", "conditions": "HepG2 ARE-bla reporter, beta-lactamase FRET ratio, 16 h; series mostly up to 96 µM; activation: at the top concentration", "outline": "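Beta-lactamase reporter under ARE control in HepG2 cells, 2,000 per well, was induced by 16 h compound treatment at 37 C. Read-out was fluorescence from LiveBLAzer B/G FRET substrate after 2 h at room temperature.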", "units": {"activation": "%"}}
{"smiles": "O=C(Nc1ccc([N+](=O)[O-])cc1Cl)c1cc(Cl)ccc1O", "Potency": "3.06 µM (active)"}
{"smiles": "CCOC(=O)C(C)(C)Oc1ccc(Cl)cc1", "activation": 3.88}
{"smiles": "CC(C)Cc1ccc(C(C)C(=O)O)cc1", "note": "(stereo not given)", "activation": -4.09}
{"smiles": "Cn1c(=O)c2c(ncn2C)n(C)c1=O", "Potency": "inactive"}
{"smiles": "O=c1c(-c2ccc(O)cc2)coc2cc(O)cc(O)c12", "Potency": "9.69 µM (active) and 13.3 µM (active)"}
{"smiles": "CCC1(c2ccccc2)C(=O)NCNC1=O", "Potency": "inactive"}
{"smiles": "NS(=O)(=O)c1cc2c(cc1Cl)NCNS2(=O)=O", "Potency": "inactive"}
{"smiles": "COc1ccc2[nH]cc(CCNC(C)=O)c2c1", "Potency": "inactive"}
{"smiles": "Nc1ccn([C@H]2CC[C@@H](CO)O2)c(=O)n1", "activation": 5.22}
{"smiles": "Cn1c(=O)c2[nH]cnc2n(C)c1=O", "activation": 5.59}
{"assay": "qHTS assay for small molecule activators of the p53 signaling pathway (AID 651743; active = well fitted activation curve with a large enough effect in the signal ratio, not every such curve was filed as active; the % refers to the signal ratio; as to activation: % of control where 0% means no effect)", "conditions": "HCT-116 p53RE-bla, beta-lactamase FRET ratio, 16 h; activation: stronger effect = higher value", "outline": "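After 16 hours compound treatment at 37 C, HCT-116 cells stably expressing p53RE-driven beta-lactamase were loaded with LiveBLAzer B/G FRET substrate for 2 hours at room temperature. Fluorescence intensity served as the p53 activation read-out.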"}
{"smiles": "O=C(Nc1ccc([N+](=O)[O-])cc1Cl)c1cc(Cl)ccc1O", "Potency": "891 nM (active)"}
{"smiles": "CCOC(=O)C(C)(C)Oc1ccc(Cl)cc1", "activation": "3.33%"}
{"smiles": "CC(C)Cc1ccc(C(C)C(=O)O)cc1", "note": "(stereo not given)", "activation": "-2.52%"}
{"smiles": "Cn1c(=O)c2c(ncn2C)n(C)c1=O", "activation": "-3.61% and -3.49%"}
{"smiles": "O=c1c(-c2ccc(O)cc2)coc2cc(O)cc(O)c12", "activation": "12.7% and 14.1%"}
{"smiles": "CCC1(c2ccccc2)C(=O)NCNC1=O", "activation": "-3.22% and -3.23%"}
{"smiles": "NS(=O)(=O)c1cc2c(cc1Cl)NCNS2(=O)=O", "activation": "-0.393% and 4.88%"}
{"smiles": "COc1ccc2[nH]cc(CCNC(C)=O)c2c1", "activation": "-4% and -3.68% and -2.3%"}
{"smiles": "Nc1ccn([C@H]2CC[C@@H](CO)O2)c(=O)n1", "activation": "-0.413% and 2.91%"}
{"smiles": "Cn1c(=O)c2[nH]cnc2n(C)c1=O", "activation": "0.514%"}
